Screen size: about 360,000 compounds; about 2,400 (0.67%) were called active.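 How the source made its calls: active means inhibition above about 55% (limit read from the data); inconclusive means no clear call, values can overlap the other calls; inactive means the rest.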 This excerpt belongs to a sample that is enriched for actives.

This experiment in a line: LAMP-1 surface exposure blockers, TALL-104 cells – cell-based, flow cytometry, MLPCN library, primary screen (AID 651702). As to conditions: TALL-104 LAMP-1 surface exposure, at 10 µM, stronger effect = higher value, cells stimulated with thapsigargin and PMA. (In general: A flow cytometer gives signals particle by particle.)
The inhibition is the drop in the measured response relative to a control, in per cent. As to `CC(Nc1nc(C(F)(F)F)nc2ccccc12)c1cccs1` (configuration not stated), the inhibition was -9.6% (inactive).
In the case of `COc1cc2c(cc1OC)C(c1ccccc1Br)NC(=O)C2` (configuration not stated) it was 1.4% (inactive); in that of `Cc1cccc(NC(=O)C2CC(=O)OC23CCCC3)c1` (configuration not stated), 3.1% (inactive); in that of `Cc1cccc(OCC(O)Cn2c(=N)n(CCN3CCOCC3)c3ccccc32)c1` (configuration not stated), 1.7% (inactive).
In the case of `O=S(=O)(NCC1CC1)c1ccc(F)c(Cl)c1` it was -8.8% (inactive); in that of `CCOC(=O)C1CCN(Cc2c(C(=O)N3CCOCC3)nc3c(C)cccn23)CC1`, -2.4% (inactive); in that of `CCOc1cc(/C=C(\C#N)c2nc(-c3cccs3)c(NC(C)=O)s2)ccc1O`, 69.2% (active).
In the case of `COc1ccc(OC)c(NC(=O)CN(Cc2ccc(Cl)cc2)S(C)(=O)=O)c1` it was 6.3% (inactive); in that of `NC(=O)CCCC1=NS(=O)(=O)c2ccccc2N1`, -3.9% (inactive); in that of `CN(c1ccccc1)S(=O)(=O)c1ccc(C(=O)NCCc2ccccc2)cc1`, 70.8% (active).
As to `Cc1c(C)c2ccc(OCC(=O)N3CCN(c4cccc(Cl)c4)CC3)cc2oc1=O`, the inhibition is -2.4% (inactive).
In the case of `COc1cccc(CN(C)CC(=O)Nc2ccccc2C(=O)Nc2ccccc2)c1` it was 8.4% (inactive).
In the case of `COc1ccccc1N1CCN(c2ncnc3sc(C)c(-c4ccccc4)c23)CC1` it was 57.5% (active); in that of `Cc1ccc2[nH]c(=O)c(-c3nc4c(C)cccn4c3NCc3ccco3)cc2c1`, 19.3% (inactive).
For `COc1ccccc1CCNC(=O)c1c(C)nn(CC(C)C)c1Cl` the value was -1.6% (inactive); for `Cc1cc(C)n(CCNC(=O)CC2C(=O)NCCN2Cc2ccc(C)o2)n1` (configuration not stated), -10.6% (inactive); for `CN1CCN(C2Cc3ccc(Cl)cc3Sc3ccc(F)cc32)CC1` (configuration not stated), 63.7% (active).
Regarding `O=C(NCCc1c[nH]c2ccccc12)C1CCN(Cc2ccc(Br)cc2)CC1`, the inhibition is 77% (active).
In the case of `CC(=O)OCC(=O)C1(O)CCC2C3CC(C)C4=CC(=O)CCC4(C)C3C(O)CC21C` (configuration not stated) it was -8.4% (inactive).
In the case of `COc1ccc(C23NCCN2C(=O)c2ccccc23)cc1` (configuration not stated) it was 8.9% (inactive).
For `CCOc1ccc(CN2CCN(Cc3c[nH]c4ccccc34)CC2)cc1` the value was 35.2% (inactive).
Take `O=[N+]([O-])/C=C/c1ccc2c(ccn2Cc2ccccc2)c1`: the inhibition is 79.9% (active).
Turning to `Brc1ccc2c(c1)[C@H]1OCC[C@H]1[C@@H](c1cccs1)N2`, the inhibition was 1% (inactive).
For `O=C(Cn1nnc(-c2ccc(CN3CCOCC3)cc2)n1)NC1CCCCC1` the value was -4.2% (inactive).
As to `COc1ccc([C@H]2CC(=O)C=C(c3ccc(OC(F)(F)F)cc3)C2)cc1OC`, the inhibition was -1.8% (inactive).
`CCc1ccc(-c2cc(C(=O)NN3CCN(C)CC3)c3ccccc3n2)cc1`: the inhibition was -2.9% (inactive).
In the case of `Cc1ccc(-c2nnn(CC(=O)N(Cc3ccco3)C(C(=O)NC(C)(C)C)c3ccncc3)n2)o1` (configuration not stated) it was 3.8% (inactive); in that of `Cc1ccc(S(=O)(=O)NCCSC(C)(C)C)cc1`, 11% (inactive); in that of `Cc1ccccc1CSc1nnc(CCCCCNC(=O)OC(C)(C)C)o1`, -4.6% (inactive).
Turning to `CC(=O)N1C[C@@H](CO)[C@@H](N(C)C(=O)c2ccco2)C[C@H]1c1ccccc1`, the inhibition is -2% (inactive).
As to `CN(C)CCNC(=O)c1cccc(-c2cnc3c(NC=O)cc(-c4cccc(C(F)(F)F)c4)cn23)c1`, the inhibition was 39.3% (inactive).
Turning to `COC(=O)[C@H](C)[C@H]1C[C@]1(C)[C@H](NC(=O)OCc1ccccc1)c1ccccc1`, the inhibition is 5.6% (inactive).
In the case of `NC(=O)c1ccccc1N(Cc1ccccc1)S(=O)(=O)c1ccccc1`, the inhibition was 11.2% (inactive).
In the case of `CCCN(CCC)c1nc2c(C)cccn2c(=O)c1/C=C1/SC(=S)N(Cc2ccco2)C1=O` it was 57.2% (active); in that of `Cn1c(=O)c2c(n(Cc3ccccc3)c1=O)NC(=O)C2CC(=O)N1CCc2ccccc2C1` (configuration not stated), 5.7% (inactive).
In the case of `Cc1ccccc1NC(=S)N(CCCN1CCOCC1)Cc1cccs1` it was 5.8% (inactive).
For `CC(=O)c1cccc(-c2cnc3c(NC=O)cc(-c4ccccc4Oc4ccccc4)cn23)c1` the value was 13.9% (inactive); for `COc1cc(C(=O)NCc2nnc(SCC(=O)Nc3nc4ccc(C)cc4s3)o2)cc(OC)c1OC`, -6.4% (inactive).
As to `COc1cccc(CNc2ncc(-c3ccccc3)n2C)c1`, the inhibition was 1% (inactive).
In the case of `OC(COCC1COc2ccccc2O1)CN1CCN(c2ccc(F)cc2)CC1` (configuration not stated) it was -15.5% (inactive); in that of `COc1ccccc1CNc1nc(Nc2ccccc2Cl)c2sccc2n1`, 2% (inactive).
On to `CCCC(C(=O)n1nc(C)cc1C)C(NS(=O)(=O)c1ccc(C)cc1)c1ccccc1` (configuration not stated), for which the inhibition was 66% (active).
`Cc1coc2c(O)cc3c(c12)OC1(N2CCCCC2)C(=O)NCCCC31` (configuration not stated): the inhibition is 68.1% (active).
In the case of `Cc1cc(C)cc(NC(=O)NC2CCN(CC(=O)Nc3cccc(Cl)c3C)CC2)c1` it was 9.3% (inactive); in that of `CC1CCN(C(=S)c2cccc([N+](=O)[O-])c2)CC1`, 0.5% (inactive).
For `COc1ccc(-c2c(C#Cc3ccccc3)c3ccccc3n2C)cc1` the value was -3.3% (inactive); for `Cc1ccccc1C(OCC(O)CN1CCCCC1CCO)c1ccccc1` (configuration not stated), -0.9% (inactive); for `Cc1cc(C)cc(N(CC(=O)NCCSCc2ccco2)S(C)(=O)=O)c1`, -4.7% (inactive).
In the case of `CCOC(=O)C1(C)CCCN(C(=O)c2ccc(N(C)C)cc2)C1` (configuration not stated) it was -2.4% (inactive); in that of `O=C(/C=C/Sc1ncn[nH]1)c1ccc(Cl)cc1`, 69% (active); in that of `Cc1cccc(C)c1NC(=O)CCS(=O)(=O)c1cccc2nsnc12`, -2.7% (inactive).
For the molecule `Cc1nc2nc(SCC(=O)c3ccccc3)[nH]c2cc1Br`, the inhibition was -2.1% (inactive).
For `CSCC(NS(=O)(=O)c1ccc(C)cc1)C(=O)O` (configuration not stated) the value was 1.8% (inactive); for `Cc1cccc(CNC(=O)c2sc(=O)n(Cc3ccccc3C)c2C)c1`, -3.5% (inactive).
For `Cc1nc2ccc(C(=O)N(C)CC3CCCN(CCc4ccc(Cl)cc4)C3)cc2[nH]1` (configuration not stated) the value was 6.7% (inactive); for `CCOC(=O)C1(Cc2cccc(OC)c2)CCN(C(C)COC)CC1` (configuration not stated), -0.5% (inactive); for `Cc1ccc(NC(=S)N(CCCN2CCCC2)Cc2cccn2Cc2ccc(Cl)cc2)cc1`, 75.2% (active).
For `CCCCN1C(=O)/C(=C(/C#N)C(N)=O)c2ccccc21` the value was -1.7% (inactive); for `C=CCn1c(SCc2ccc(Cl)c(Cl)c2)nnc1C(CO)NC(=O)c1ccc(OC)cc1` (configuration not stated), 0.1% (inactive); for `Cc1ccc2nc(COc3ccc(N(C)S(=O)(=O)c4ccccc4)cc3)cc(=O)n2c1`, 2% (inactive).
Turning to `COc1cccc(CNc2nc(NCc3ccccc3OC)nc3ccsc23)c1`, the inhibition is 73.8% (active).
For `COc1ccc(-c2csc(Nc3ccc(O)cc3)n2)cc1`, the inhibition is 67.8% (active).
On to `CCC(=O)Nc1c(C)n[nH]c1C`, for which the inhibition is -0.1% (inactive).
Take `COC(=O)c1ccc(COC(=O)c2cnc(Cl)c(Cl)c2)cc1`: the inhibition is -4.5% (inactive).
On to `Brc1ccccc1C1Nc2cccc3cccc(c23)N1`, for which the inhibition was 72.2% (active).
In the case of `CCCN(CC1CC1)C(=S)NC(=O)c1ccccc1Br` it was -2.1% (inactive); in that of `CCOc1cc(/C=N/NC(=O)c2c(C)nc3ccc(Cl)cn23)ccc1O`, 3.8% (inactive); in that of `CC(C)C(=O)NCc1cc(-c2ccc(Cl)cc2)no1`, 0.2% (inactive).
For `CCCCCCCCCCOC(=O)Cn1c(COc2cccc(OC)c2)[n+](C)c2ccccc21` the value was 63.4% (active); for `CC(C)c1ccc(-c2nn[nH]n2)cc1`, 21.6% (inactive).
For `COc1ccc(CCNC(=O)COC(=O)c2cc(=O)c3ccccc3o2)cc1` the value was -2.7% (inactive); for `CC[C@@H]1CC2=C(C(=O)OC(C)(C)O2)[C@@H](CC)O1`, -0.8% (inactive); for `CC1CCCC(C)N1C(=O)CSc1nnnn1C1CCCC1` (configuration not stated), -4% (inactive).
Consider `Brc1ccccc1C1N=C(c2ccccc2)NO1` (configuration not stated), for which the inhibition was -3.5% (inactive).
As for `CN(C)C(CNC(=O)c1ccc(OCc2cn3ccccc3n2)cc1)c1ccco1` (configuration not stated), the inhibition was -4.3% (inactive).
In the case of `COC(=O)C1=C(C)N(Cc2ccccc2)C(=NCCCOC(C)C)N[C@H]1c1ccccc1`, the inhibition was -2.7% (inactive).
For `CN1CCN(C2=NCCO2)CC1` the value was -6.4% (inactive); for `CC1C(=O)Nc2ccccc2N1C(=O)c1ccc(F)cc1F` (configuration not stated), -3.6% (inactive).
In the case of `COc1ccc(OC)c(CN2C(=O)CCC2(C)c2nnnn2Cc2ccccc2)c1` (configuration not stated) it was -8.5% (inactive); in that of `Cc1cc(NC(=O)CSc2ncc(C(F)(F)F)cc2Cl)no1`, 5.6% (inactive).
Take `CCOC(=O)C1(CCOc2ccccc2)CCN(Cc2cc(OC)c(O)cc2Cl)CC1`: the inhibition is 84.5% (active).
As for `Nc1cc(N)nc(SCc2ccc(Cl)cc2)n1`, the inhibition is 0.3% (inactive).
With `CCOc1cc(CN2CCCC(CO)(Cc3ccc(F)cc3F)C2)ccc1OC` (configuration not stated), the inhibition is 11.4% (inactive).
For the molecule `CCOC(=O)C1(CCOC)CCN(Cc2cc3ccccc3s2)CC1`, the inhibition is 0.4% (inactive).
In the case of `Cc1ccc(N(C(=O)CNC(=O)c2ccco2)C(C(=O)NC2CCCC2)c2ccncc2)cc1` (configuration not stated) it was -16.9% (inactive).
In the case of `CCCC(=O)Nc1nc2ccc(NC(=O)c3c(F)c(F)c(OC)c(F)c3F)cc2s1` it was 68.7% (active); in that of `CSc1nc2nc(-c3cccc(C(F)(F)F)c3)ccn2n1`, -1.7% (inactive); in that of `COCc1c(C(=O)N/N=C/C2CC=CCC2)nnn1-c1nonc1N` (configuration not stated), 1.4% (inactive).
As to `COc1ccc(C2C(C(C)=O)=C(O)C(=O)N2CCc2c[nH]c3ccccc23)cc1` (configuration not stated), the inhibition is 0.4% (inactive).
`COc1ccccc1-c1nc(C(F)(F)F)c(OC)o1`: the inhibition is 1.1% (inactive).
For `Cc1cccc(C(=O)NNC(=O)CSc2nnc(C(C)C)n2C)c1` the value was -2.9% (inactive); for `CCCc1nc(SCC(=O)N2CCCC2)c2c(=O)n(C)c(=O)n(C)c2n1`, 45.2% (inactive).

(Values after PubChem BioAssay AID651702 (NMMLSC, 2012).)
